Here are results for 7 compounds from PubChem BioAssay (NCI).

The panel holds about 83,000 compounds, 20% with a hit somewhere; the sample as a whole holds those more often.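 For each line, cells grew in 96-well plates with the test compound present at a single concentration for 48 hours.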 Unmarked numbers belong to inactive results. The source made the active and inactive calls. How the source made its calls: active means growth percent below 10; inactive means the rest.

Some test systems named below: NCI-H23 lung; NCI-H226 lung; NCI-H322M lung; HOP-62 NSCLC; NCI-H460 lung; HOP-92 NSCLC; NCI-H522 lung; A549/ATCC NSCLC; 786-0 renal; COLO 205 colon; DU-145 prostate; K-562 leukemia; MALME-3M melanoma; MDA-MB-231 breast; RXF 393 renal; SF-268 CNS; SF-295 CNS; SF-539 CNS; UACC-257 melanoma; M14 melanoma.
Common to all, as to assay: NCI-60 one-dose screen, 48 h (100 = growth as untreated, 0 = no growth, -100 = all killed)
Common to all, as to conditions: 10 µM unless noted

With `CCCn1ccnc1C(O)c1ccc(OCc2ccccc2)c(OC)c1` (stereo not given), the growth is 90.7% with NCI-H23 lung; 97.4% in the assay with NCI-H226 lung; 90.1% in the assay on NCI-H322M lung; 87.5% in the assay on HOP-62 NSCLC; 103% with NCI-H460 lung; 68.1% in the assay on HOP-92 NSCLC. Besides, the growth was 66.1% in the assay with NCI-H522 lung; 97.7% in the assay on A549/ATCC NSCLC; 96.6% with 786-0 renal; 93.2% with COLO 205 colon; 104% in the assay with DU-145 prostate; 107% in the assay on K-562 leukemia. For the same compound, the growth is 80.9% in the assay on MALME-3M melanoma; 93.7% with MDA-MB-231 breast; 112% with RXF 393 renal; 93.4% in the assay on SF-268 CNS; 76.4% in the assay on SF-295 CNS; 92.8% with SF-539 CNS. The growth with UACC-257 melanoma is 93.6%; in the assay on M14 melanoma, 97.2%.

As to `CCN(CC)c1cc(N)c(Cc2c(N)cc(N(CC)CC)cc2Cl)c(Cl)c1`, the growth with NCI-H23 lung is 11.1%; in the assay on NCI-H226 lung, 45.6%; with NCI-H322M lung it was 96.9%; with HOP-62 NSCLC it was 51.8%; in the assay with NCI-H460 lung, 35%; with HOP-92 NSCLC, 26.1%. Also, the growth was -3.79% (active) in the assay with NCI-H522 lung; 47% in the assay with A549/ATCC NSCLC; 74.3% in the assay with 786-0 renal; 21.4% with COLO 205 colon; 67.4% in the assay on DU-145 prostate; 19.2% in the assay with K-562 leukemia. The growth in the assay with MALME-3M melanoma was 44.6%; with MDA-MB-231 breast it was 48.5%; with RXF 393 renal, 63.7%; with SF-268 CNS, 36.6%; in the assay on SF-295 CNS it was 31.8%; in the assay on SF-539 CNS, 44.2%. Moreover, the results for the growth with UACC-257 melanoma and in the assay with M14 melanoma were 12.4% and 52.5%, respectively.

With `CC(C)C1=NOC(=O)C1=Cc1cn(-c2ccccc2)nc1-c1ccccc1`, the growth in the assay on NCI-H23 lung was 98%; in the assay with NCI-H226 lung, 95.2%; in the assay with NCI-H322M lung, 91%; in the assay with HOP-62 NSCLC, 99.8%; in the assay with NCI-H460 lung, 85.2%; with HOP-92 NSCLC, 85.2%. Also, the growth in the assay with NCI-H522 lung is 68.7%; in the assay on A549/ATCC NSCLC it was 88.8%; with 786-0 renal, 72.9%; in the assay on COLO 205 colon it was 110%; in the assay with DU-145 prostate it was 80.8%; in the assay with K-562 leukemia it was 42.2%. For the same compound, the growth is 90.5% with MALME-3M melanoma; 97.4% in the assay on MDA-MB-231 breast; 70.3% in the assay with RXF 393 renal; 93.9% with SF-268 CNS; 98.1% with SF-295 CNS; 91.3% in the assay with SF-539 CNS. The growth is 94.1% with UACC-257 melanoma and 76.2% with M14 melanoma.

On to `CCCCC(CC)COC(=O)C[N+](C)(C)CCOC(c1ccccc1)c1ccccc1` (stereo not given), for which the growth is 42% with NCI-H23 lung; 54.1% in the assay on NCI-H226 lung; 88.7% in the assay with NCI-H322M lung; 60.6% in the assay with HOP-62 NSCLC; 65.2% in the assay with NCI-H460 lung; -12.2% (active) in the assay on HOP-92 NSCLC. Also, the growth in the assay on NCI-H522 lung was -24.5% (active); in the assay with A549/ATCC NSCLC it was 88.3%; in the assay with 786-0 renal, 77.7%; with COLO 205 colon, -28% (active); in the assay with DU-145 prostate it was 85.1%; with K-562 leukemia it was 14.6%. Also, the growth with MALME-3M melanoma is 30.8%; in the assay with MDA-MB-231 breast, 29.3%; in the assay on RXF 393 renal it was -4.09% (active); with SF-268 CNS, 49%; with SF-295 CNS, 74.4%; in the assay with SF-539 CNS, 69.7%. The growth was 2.69% (active) in the assay with UACC-257 melanoma and 20.3% in the assay on M14 melanoma.

Regarding `CC(C)c1ccc(/C=N/N=C(N)N)cc1`, the growth with NCI-H23 lung was 80.7%; in the assay on NCI-H226 lung, 93.2%; in the assay with NCI-H322M lung, 106%; with HOP-62 NSCLC, 84.3%; in the assay with NCI-H460 lung, 91.1%; in the assay with HOP-92 NSCLC, 24.1%. For the same compound, the growth with NCI-H522 lung is 66.7%; with A549/ATCC NSCLC, 88.8%; in the assay with 786-0 renal, 93.4%; with COLO 205 colon, 59.8%; in the assay with DU-145 prostate, 98.9%; in the assay with K-562 leukemia it was 19.9%. Further, the growth with MALME-3M melanoma was 88.4%; in the assay with MDA-MB-231 breast it was 89.3%; in the assay with RXF 393 renal, 89.4%; with SF-268 CNS, 88.5%; with SF-295 CNS it was 67%; in the assay with SF-539 CNS, 91.8%. Further, the values for the growth in the assay on UACC-257 melanoma and with M14 melanoma were 77% and 84.9%, respectively.

For the compound `COc1ccc(N(c2nc(-c3ccc([N+](=O)[O-])cc3)cs2)C(C)C)cc1`, the growth with NCI-H23 lung is 65%; with NCI-H226 lung, 76.3%; in the assay on NCI-H322M lung it was 83.1%; in the assay with HOP-62 NSCLC, 84.8%; with NCI-H460 lung, 84.1%; in the assay on HOP-92 NSCLC, 74.3%. For the same compound, the growth with NCI-H522 lung is 67.8%; with A549/ATCC NSCLC, 85.3%; with 786-0 renal, 88.4%; in the assay with COLO 205 colon, 108%; in the assay on DU-145 prostate it was 86.1%; in the assay with K-562 leukemia, 55.1%. The growth in the assay on MALME-3M melanoma was 94.6%; in the assay on MDA-MB-231 breast it was 73.9%; in the assay on RXF 393 renal it was 102%; with SF-268 CNS it was 83.5%; in the assay on SF-295 CNS it was 89.8%; in the assay with SF-539 CNS, 88.7%. In addition, the growth is 80.5% with UACC-257 melanoma and 89.9% in the assay on M14 melanoma.

For `C=CCCCCOc1ccccc1-c1cnc(OCCCCC=C)n1C`, the growth in the assay on NCI-H23 lung is 76%; in the assay on NCI-H226 lung, 92.2%; in the assay on NCI-H322M lung, 72%; with HOP-62 NSCLC, 77.2%; in the assay on NCI-H460 lung it was 55.6%; with HOP-92 NSCLC, 75.2%. Also, the growth was 12.6% in the assay on NCI-H522 lung; 50.3% in the assay with A549/ATCC NSCLC; 107% with 786-0 renal; 46% in the assay on COLO 205 colon; 92.6% in the assay on DU-145 prostate; 30.5% with K-562 leukemia. Besides, the growth in the assay on MALME-3M melanoma is 62.8%; with MDA-MB-231 breast it was 66.5%; with RXF 393 renal, 90.5%; in the assay on SF-268 CNS, 79.6%; with SF-295 CNS, 70.1%; with SF-539 CNS, 81%. The growth with UACC-257 melanoma is 66.6%; with M14 melanoma it was 72.6%.
